# Results published in the supplement of paper PMC6555819.
# System: VDR:RXRa (NR concentration 270 nM, RXRa partner concentration 90 nM)
# Test: PBM binding z-score (relative to random genomic background probes); higher = stronger binding; sequences stand for … in GC…GCGATTGACAGCGTAGAATGAAGG
# Method: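 Protein-binding microarray (Agilent 4x180K custom design, double-stranded 60-nt probes: 5' GC cap, 34-nt variable region, 24-nt constant primer region; full probe sequence given). Purified or IVT nuclear receptor:RXRα heterodimers (3:1 NR:RXRα, mostly 270:90 nM) or homodimers were incubated for 1 h in PBS with 2% milk and no ligand, then detected with Alexa488 antibodies. Fluorescence from o1-orientation probes (~5 replicates averaged) was converted to z-scores against 500 random hg19 background probes. Variable regions are seed direct-repeat (DR0–DR5) sites, all their single-nucleotide variants and half-site ablations.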
row,Sequence,PBM binding z-score
1,TCGAGTAGGTTAGTCGGGGCATACAGCCAACATA,1.74
2,CTCGAAAGGTCGGTTAAGGTGAGTATACGGATAA,2.03
3,AATAGCAGGCCAAGTTTGGGTCACTCAAACAAAG,0.703
4,CTACCAAGGTGGACAAGGTCGTTGATTACTATTC,3
5,GCTGCTAGGTCTACTGATGGTCAGCTAAAGCTCG,-0.746
6,AGTCAAAGTTCATCTAGGTACCGTAAGATATGCT,4.98
7,GTACCAAGCTGAATAGGTCGTTGATGAGTAGGCG,-0.239
8,CTCGAAAGGTCGTGCTGAGGTGAGTATACCAAAC,3.85
9,ATCTCTATGTAACCAAGTTCAGTGAATGCCGAAC,2.22
10,GGAACGAGGGCATCCGAGTTGATAGCATGGCGAT,3.18
11,CCTTACGGGTCACAAGGTTATAGCACGACGAGCG,4.37
12,TCTAGTTTGTCAAAGGTCACACACTCGAAATGCG,5.12
13,ATATCTAGGTAAGACTCAGTTCAGTGAAGAACGC,0.941
14,AGTCAAAGTTCACTAGATAACGTAAGATTCAGCT,3.5
15,CGTCAAAGTTCAACAAAGGTAACGTAAAGCACGC,4.46
16,CCTAGTTGTTCAAGGTCACACACGCTATAGGTAC,4.49
17,CATACAGGGTCAGCTAGCCCAGAGTAGGGACGGC,2.52
18,GCTGCTAGGTCAGGGTGGTCAGCTAACGGGTACG,1.25
19,GCGACTGGGGCAAAGCAAGTTACCATAAGGTTGG,-0.206
20,TAGCCTAGGTCATGCGGGCCAGTACAGTGTCGGC,2.83

row,Sequence,PBM binding z-score
1,ATATGTAGGTTACATCTGGGTCATTCAGGCTATG,3.04
2,CCTGCTGGGCCAAGGTCATTGATCAGTCAAAGCA,3.06
3,CTCGAAAGGTCGTGCTCAGGTGAGTTTACCAAAC,3.98
4,CAAACTAGGTCCAGAGGTCAAAGTCCGCTTCCCG,5.14
5,CGAACGAGGGCATGAGTTAATAGCAAATGCCGAT,0.731
6,CCTACTAGGTCATGGTCAGCTAATCTACAGTATG,1.8
7,AGAATGAGGTTGTTAAGATCAGGGAATTGCGGTC,0.496
8,TTATATAGGTAAAAGGTGAAAGTCGGTGTGGTAA,1.4
9,TCTTGTAGATTAAGCAGGTTAAGAAAGCCTGAGT,0.313
10,ATATGTAGGTAAGCTGGGGTCATTCAGACTAGGC,5.49
11,ACTTACGGGTCAACGAGGTTATAGGACGCGTATA,7.69
12,GGAACGAGGGCAATTTGATAGCAGAGTTTGATGG,0.368
13,CCTACTGGGCCATCAGGTCATTGATATCAACGTT,1.81
14,GCTGCTAGGTCAACTGATTGTCAGCTAAAGCTCG,1.14
15,TTACCAAGGTGAAAGATCGTTGATGCACGCCTTG,0.0935
16,CGTCCAAGGTCAGAGAGGTCAGTTAATGCCGAGT,7.74
17,CCTCGGAGGACAACAGGAGGTCAGAGATGCCAGA,2.29
18,CCTTACGGGTCACTGACAGGTTATAGTATTTGGA,3.85
19,GGAACGAGGGCAAGTTGATAGTAGAGTTTGATGG,1.34
20,CGTCCAACGTCATAGGAGGTCAGTGAAGACAGAT,2.06
